# Results: PubChem BioAssay (NCATS)
# Results filed as inconclusive are left out. Entries that show only a call come without a potency. Unmarked numbers belong to inactive results. Active and inactive are the calls of the source. Calls come from the whole dose curve; as a rule, active = well fitted curve in the direction sought with a large enough effect; inconclusive = small, poorly fitted or top-dose-only effect, or another doubt; inactive = no such curve, though single readings can be large; an effect the other way counts as inactive or inconclusive.
# Experiments:
# [1] = qHTS of pediatric cancer cell lines to identify multiple opportunities for drug repurposing: Primary screen for DAOY cells (AID 1347090); details: DAOY medulloblastoma viability, CellTiter-Glo luminescence, 48 h; series mostly up to 46 µM; note: nearly all actives have a fitted effect of over 55% in size; note: potency is the fitted concentration of half-maximal effect
# Summary of the method: (§1)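 Viability measured as metabolically active cells via CellTiter-Glo luminescence following 48 hours of compound exposure, 11-point dilutions in confirmatory testing. 500-1,000 cells/well plated 5 hours before dosing; controls were DMSO and 2.3 µM bortezomib.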
# [2] = qHTS of pediatric cancer cell lines to identify multiple opportunities for drug repurposing: Primary screen for A673 cells (AID 1347092); details: A673 Ewing sarcoma viability, CellTiter-Glo ATP luminescence, 48 h; series mostly up to 46 µM; note: nearly all actives have a fitted effect of over 45% in size; note: potency is the fitted concentration of half-maximal effect
# Summary of the method: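 Cells are plated, rested 5 h, dosed by pintool, incubated 48 h, then lysed with CellTiter-Glo and read by luminescence. DMSO is the neutral control; bortezomib at 2.3 uM final is the positive control.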
# [3] = qHTS of pediatric cancer cell lines to identify multiple opportunities for drug repurposing: Primary screen for SK-N-MC cells (AID 1347093); details: SK-N-MC viability, CellTiter-Glo luminescence, 48 h; series mostly up to 46 µM; note: potency is the fitted concentration of half-maximal effect
# Summary of the method: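 Metabolically active cells were quantified by ATP-dependent luminescence (CellTiter-Glo, 15 min at room temperature) following 48 h treatment. Cells had been plated at 500-1,000 per well and settled for 5 h beforehand.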
# [4] = qHTS of pediatric cancer cell lines to identify multiple opportunities for drug repurposing: Primary screen for BT-37 cells (AID 1347094); details: BT-37 viability, CellTiter-Glo luminescence, 48 h; series mostly up to 57.3 µM
# Summary of the method: (§2)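 Plated cells (500-1,000 per well, growth media) were allowed to settle for 5 hours, treated with compound dilutions for 48 hours, then lysed with CellTiter-Glo for 15 min at room temperature before luminescence reading.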
# [5] = qHTS of pediatric cancer cell lines to identify multiple opportunities for drug repurposing: Primary screen for U-2 OS cells (AID 1347096); details: U-2 OS viability, CellTiter-Glo luminescence, 48 h; series mostly up to 46 µM; note: nearly all actives have a fitted effect of over 50% in size
# Summary of the method: (§3)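 Viability after 48 h compound treatment at 37C, 500-1,000 cells/well, read as ATP luminescence with CellTiter-Glo. Primary screens used 11-point (MIPE, 0.78 nM-46 µM) or 8-point (NPC, 0.59 nM-46 µM) final concentrations; follow-up screens used 11-point dilutions.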
# [6] = qHTS of pediatric cancer cell lines to identify multiple opportunities for drug repurposing: Primary screen for Saos-2 cells (AID 1347097); details: Saos-2 viability, CellTiter-Glo ATP luminescence, 48 h; series mostly up to 46 µM; note: nearly all actives have a fitted effect of over 40% in size; note: potency is the fitted concentration of half-maximal effect
# Summary of the method: as §2
# [7] = qHTS of pediatric cancer cell lines to identify multiple opportunities for drug repurposing: Primary screen for SK-N-SH cells (AID 1347098); details: SK-N-SH viability, CellTiter-Glo luminescence, 48 h; series mostly up to 57 µM; note: nearly all actives have a fitted effect of over 65% in size; note: potency is the fitted concentration of half-maximal effect
# Summary of the method: (§4)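 Cells (500-1,000/well) rested 5 h, then received compounds for 48 h; metabolically active cells were measured by CellTiter-Glo luminescence. Final concentrations spanned up to 46 µM (MIPE, 11-point) or 0.59 nM-46 µM (NPC, 8-point) in primary screens, 11-point in follow-ups.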
# [8] = qHTS of pediatric cancer cell lines to identify multiple opportunities for drug repurposing: Primary screen for NB1643 cells (AID 1347099); details: NB1643 neuroblastoma viability, CellTiter-Glo luminescence, 48 h; series mostly up to 46 µM; note: nearly all actives have a fitted effect of over 50% in size; note: potency is the fitted concentration of half-maximal effect
# Summary of the method: as §2
# [9] = qHTS of pediatric cancer cell lines to identify multiple opportunities for drug repurposing: Primary screen for BT-12 cells (AID 1347101); details: BT-12 viability, CellTiter-Glo luminescence, 48 h; series mostly up to 57.3 µM; note: nearly all actives have a fitted effect of over 25% in size; note: potency is the fitted concentration of half-maximal effect
# Summary of the method: as §4
# [10] = qHTS of pediatric cancer cell lines to identify multiple opportunities for drug repurposing: Primary screen for Rh18 cells (AID 1347102); details: Rh18 rhabdomyosarcoma viability, CellTiter-Glo luminescence, 48 h; series mostly up to 46 µM; note: nearly all actives have a fitted effect of over 65% in size
# Summary of the method: as §3
# [11] = qHTS of pediatric cancer cell lines to identify multiple opportunities for drug repurposing: Primary screen for RD cells (AID 1347104); details: RD rhabdomyosarcoma viability, CellTiter-Glo luminescence, 48 h; series mostly up to 46 µM; note: nearly all actives have a fitted effect of over 55% in size
# Summary of the method: as §2
# [12] = qHTS of pediatric cancer cell lines to identify multiple opportunities for drug repurposing: Primary screen for MG 63 (6-TG R) cells (AID 1347105); details: MG 63 (6-TG R) viability, CellTiter-Glo, 48 h; series mostly up to 46 µM; note: nearly all actives have a fitted effect of over 50% in size
# Summary of the method: as §2
# [13] = qHTS of pediatric cancer cell lines to identify multiple opportunities for drug repurposing: Primary screen for Rh30 cells (AID 1347107); details: Rh30 rhabdomyosarcoma viability, CellTiter-Glo luminescence, 48 h; series mostly up to 46 µM; note: nearly all actives have a fitted effect of over 75% in size
# Summary of the method: as §3
# [14] = qHTS of pediatric cancer cell lines to identify multiple opportunities for drug repurposing: Primary screen for Rh41 cells (AID 1347108); details: Rh41 rhabdomyosarcoma viability, CellTiter-Glo luminescence, 48 h; series mostly up to 46 µM; note: nearly all actives have a fitted effect of over 70% in size; note: potency is the fitted concentration of half-maximal effect
# Summary of the method: as §2
# [15] = qHTS of pediatric cancer cell lines to identify multiple opportunities for drug repurposing: Primary screen for SJ-GBM2 cells (AID 1347091); details: SJ-GBM2 viability, CellTiter-Glo luminescence, 48 h; series mostly up to 46 µM
# Summary of the method: as §1
# [16] = qHTS of pediatric cancer cell lines to identify multiple opportunities for drug repurposing: Primary screen for NB-EBc1 cells (AID 1347095); details: NB-EBc1 neuroblastoma viability, CellTiter-Glo luminescence, 48 h; series mostly up to 46 µM
# Summary of the method: as §2
# [17] = qHTS of pediatric cancer cell lines to identify multiple opportunities for drug repurposing: Primary screen for control Hh wild type fibroblast cells (AID 1347106); details: Hh wild-type fibroblast viability, CellTiter-Glo luminescence, 48 h; series mostly up to 46 µM;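 note: a drop in luminescence marks cytotoxicity and a rise apparent proliferation; nearly all actives have a fitted effect of over 55% in size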
# Summary of the method: as §3
# [18] = qHTS of pediatric cancer cell lines to identify multiple opportunities for drug repurposing: Primary screen for LAN-5 cells (AID 1347100); details: LAN-5 neuroblastoma viability, CellTiter-Glo luminescence, 48 h; series mostly up to 46 µM; note: potency is the fitted concentration of half-maximal effect
# Summary of the method: as §3
# [19] = qHTS of pediatric cancer cell lines to identify multiple opportunities for drug repurposing: Primary screen for OHS-50 cells (AID 1347103); details: OHS-50 osteosarcoma viability, CellTiter-Glo luminescence, 48 h; series mostly up to 57.3 µM; note: nearly all actives have a fitted effect of over 40% in size; note: potency is the fitted concentration of half-maximal effect
# Summary of the method: as §4
# [20] = qHTS of pediatric cancer cell lines to identify multiple opportunities for drug repurposing: Confirmatory screen for A673 cells (AID 1347110); details: A673 Ewing sarcoma cell viability; series mostly up to 45.9 µM;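 note: cells exposed to compound for 48 h before the viability read; nearly all actives have a fitted effect of over 65% in size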; note: potency is the fitted concentration of half-maximal effect
# Summary of the method: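 Cells plated at 500-1,000/well were treated five hours later with multi-point dilutions up to 46 µM final. After two days, CellTiter-Glo was added and luminescence read.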
Compound,Potency [1],Potency [2],Potency [3],Potency [4],Potency [5],Potency [6],Potency [7],Potency [8],Potency [9],Potency [10],Potency [11],Potency [12],Potency [13],Potency [14],Potency [15],Potency [16],Potency [17],Potency [18],Potency [19],Potency [20]
COc1cc2c(cc1OC)CN(C(=O)[C@H](C)N[C@@H](CCc1ccccc1)C(=O)O)[C@H](C(=O)O)C2,inactive,inactive,inactive,inactive,inactive,inactive,inactive,inactive,inactive,inactive,inactive,inactive,inactive,inactive,,,,,,
CC[N+](CC)(CC)CCOC(=O)C(C1CCCC1)C1CCCC1,inactive,,,inactive,inactive,,inactive,inactive,,,inactive,inactive,inactive,inactive,inactive,inactive,inactive,,,
CC(=O)OC/C=C(C)/C=C/C=C(C)/C=C/C1=C(C)CCCC1(C)C,inactive,,,inactive,inactive,,inactive,inactive,,inactive,inactive,inactive,inactive,inactive,inactive,inactive,inactive,inactive,inactive,
CC(C)(C)C1CCC(CC2=C(O)c3ccccc3C(=O)C2=O)CC1 (configuration not stated),3.35 µM (active),,5.31 µM (active),,inactive,,,,24.6 µM (active),inactive,,,,,,,inactive,9.44 µM (active),3.89 µM (active),
COc1ccccc1OCC1CNC(=O)O1 (configuration not stated),,inactive,inactive,inactive,inactive,inactive,inactive,inactive,inactive,inactive,inactive,inactive,inactive,inactive,inactive,inactive,inactive,inactive,inactive,
O=C(Oc1ccccc1)c1cccc(C(=O)Oc2ccccc2)c1,,inactive,,inactive,inactive,inactive,inactive,inactive,inactive,inactive,inactive,inactive,inactive,inactive,inactive,inactive,inactive,inactive,,
C1N2CN3CN1CN(C2)C3,,inactive,inactive,inactive,inactive,inactive,,inactive,inactive,inactive,inactive,inactive,inactive,inactive,inactive,inactive,inactive,inactive,inactive,
CCCCCC(=O)O[C@]1(C(C)=O)CC[C@H]2[C@@H]3CCC4=CC(=O)CC[C@]4(C)[C@H]3CC[C@@]21C,21.1 µM (active),,,,,,24.4 µM (active),18.8 µM (active),27.6 µM (active),,,inactive,inactive,,,,inactive,26.6 µM (active),15.5 µM (active),
CCCC(=O)OCOC(=O)C1=C(C)NC(C)=C(C(=O)OC)C1c1cccc(Cl)c1Cl (configuration not stated),,inactive,,inactive,inactive,inactive,inactive,inactive,inactive,inactive,inactive,inactive,inactive,inactive,inactive,inactive,inactive,inactive,,
NS(=O)(=O)c1cc2c(cc1Cl)CN(C1CCCCC1)C2=O,,inactive,inactive,inactive,inactive,,inactive,inactive,inactive,inactive,inactive,inactive,inactive,inactive,inactive,inactive,inactive,inactive,inactive,
O=C(O)c1ccccc1Nc1cc(Cl)ccc1C(=O)O,,inactive,8.2 µM (active),inactive,inactive,9.2 µM (active),11.9 µM (active),,inactive,inactive,inactive,inactive,inactive,11.6 µM (active),inactive,inactive,inactive,inactive,inactive,
Cc1cccc(N(C)C(=S)Oc2ccc3c(c2)C2CCC3C2)c1 (configuration not stated),26.6 µM (active),,,,,,inactive,,,,,inactive,inactive,inactive,,,inactive,inactive,,
CC(=O)OCC(=O)[C@@]1(O)CCC2C3CCC4=CC(=O)CC[C@]4(C)C3[C@@H](O)C[C@@]21C (some centres not stated),,inactive,inactive,inactive,inactive,,inactive,inactive,inactive,inactive,inactive,inactive,inactive,inactive,inactive,inactive,inactive,,,16.5 µM (active)
CN(C)CCN(Cc1ccsc1)c1ccccn1,,inactive,inactive,inactive,inactive,inactive,inactive,inactive,inactive,inactive,inactive,inactive,inactive,inactive,inactive,,inactive,,inactive,inactive
COc1ccc2c(c1)c(CC(=O)OC/C=C(\C)CC/C=C(\C)CCC=C(C)C)c(C)n2C(=O)c1ccc(Cl)cc1,,inactive,inactive,inactive,inactive,inactive,inactive,inactive,inactive,inactive,inactive,inactive,inactive,inactive,inactive,inactive,inactive,inactive,inactive,
CNC[C@H](O)[C@@H](O)[C@H](O)[C@H](O)CO,,inactive,inactive,inactive,inactive,,inactive,inactive,inactive,inactive,,inactive,inactive,inactive,inactive,inactive,inactive,,inactive,
C[N+]1(CC2COC(c3ccccc3)(c3ccccc3)O2)CCCCC1 (configuration not stated),,inactive,inactive,inactive,inactive,,inactive,inactive,inactive,inactive,inactive,inactive,inactive,inactive,inactive,inactive,inactive,inactive,inactive,
COC(=O)C1=C(C)NC(C)=C(C(=O)OCCc2ccc(N3CCN(C(c4ccccc4)c4ccccc4)CC3)cc2)C1c1cccc([N+](=O)[O-])c1 (configuration not stated),,inactive,,inactive,inactive,inactive,inactive,inactive,,inactive,inactive,inactive,inactive,inactive,inactive,inactive,inactive,inactive,inactive,
CC(=O)O[C@@H]1C(=O)O[C@@H]2[C@H]1OC(=O)[C@@H]2OC(C)=O,,13.3 µM (active),3.76 µM (active),inactive,inactive,inactive,inactive,,inactive,inactive,inactive,,inactive,inactive,inactive,inactive,,,,inactive
Fc1ccc(C(c2ccc(F)cc2)N2CCNCC2)cc1,,inactive,,inactive,inactive,inactive,inactive,inactive,inactive,inactive,,inactive,inactive,inactive,inactive,inactive,,inactive,,
CN1CCC(=C2c3ccccc3CCc3cccnc32)CC1,,inactive,inactive,inactive,inactive,inactive,inactive,inactive,inactive,inactive,inactive,inactive,inactive,inactive,inactive,inactive,inactive,inactive,inactive,
NS(=O)(=O)c1cc(C(=O)NN2C[C@H]3[C@H]4CCC(C4)[C@H]3C2)ccc1Cl,,inactive,inactive,inactive,inactive,inactive,inactive,inactive,inactive,,inactive,inactive,inactive,,inactive,inactive,inactive,inactive,inactive,
CC(C)C(=O)Nc1cccc(C2CN3CCSC3=N2)c1 (configuration not stated),,inactive,inactive,inactive,inactive,inactive,inactive,inactive,inactive,inactive,,inactive,inactive,inactive,inactive,inactive,inactive,inactive,inactive,
CC1CC(=O)NN=C1c1ccc(NCC(C)(C)NCC(O)COc2cc(Cl)ccc2C#N)cc1 (configuration not stated),,inactive,inactive,inactive,inactive,inactive,inactive,inactive,inactive,inactive,,inactive,inactive,inactive,inactive,inactive,inactive,,inactive,
C[C@@H]1C[C@H]2[C@@H]3CCC4=CC(=O)C=C[C@]4(C)[C@@]3(F)[C@@H](O)C[C@]2(C)[C@@]1(O)C(=O)COC(=O)c1ccncc1,,inactive,inactive,inactive,inactive,inactive,inactive,inactive,inactive,,inactive,inactive,inactive,inactive,inactive,inactive,inactive,inactive,inactive,
